Reference: PubChem BioAssay AID624404 (Broad Institute, 2012)
The whole screen tested about 1,800 compounds, of which about 710 (39%) were called active. About 28% were inconclusive and are not listed.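 Rule for the calls: active = luciferase signal rise whose fitted curve crosses a set activity limit at or below the top valid tested dose; inconclusive = flat fit with 30 to 70% rise, or poor fit; inactive = signal falling, flat within 30%, or crossing above top dose.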 The list is a sample of the results. Entries with a potency or affinity are not part of this list.

Experiment: reporter signal increase, D54 LucT cells – cell-based, luminescence, cherry pick, counter-screen for N-linked glycosylation inhibitor project, dose response (AID 624404)
Settings: D54 LucT luciferase reporter counterscreen, 24 h; series mostly up to 19.5 µM

Structure (SMILES) | outcome
Cn1cnc([N+](=O)[O-])c1Oc1ccc2ccccc2c1 | inactive
COc1ccc(/C=C/C(=O)c2ccc3c4c(cccc24)CC3)cc1OC | inactive
COc1cc(/C=C2/CCC/C(=C\c3cc(O)c(OC)c(Cl)c3)C2=O)cc(Cl)c1O | inactive
Cc1cc(NC(=O)CSc2nc(C3CC3)nc3sc(C)c(C)c23)no1 | inactive
C=CCn1c(SCC(=O)c2[nH]c(C)c(C(=O)OC)c2C)nc2scc(-c3ccc(OC)c(OC)c3)c2c1=O | inactive
CCOc1ccc(NC(=O)C(=O)NCCN2CCN(S(=O)(=O)c3ccc(C)cc3)CC2)cc1 | inactive
CN(C)CCCN1C(=O)c2cccc3c(Br)ccc(c23)C1=O | inactive
Cc1cccc(N2CCN(C(=O)c3ccncc3)CC2)c1C | inactive
Cc1nn(C(C)(C)C)c(OC(=O)c2ccc3c(c2)OCO3)c1Sc1ccccc1 | inactive
c1ccc2cc3c(NCCN4CCOCC4)ccnc3cc2c1 | inactive
c1ccc(-c2cc(NCCN3CCCCC3)c3ccccc3n2)cc1 | inactive
Cc1cc(C)nc(/N=C(\N)Nc2ccc(OCc3ccccc3)cc2)n1 | inactive
CCOC(=O)Nc1c2ccccc2nc2ccccc12 | inactive
Cc1cccc2c(N)c3c(nc12)N(C)CC3 | inactive
COc1cc2c(C(=O)N3CCN(c4cccc(Cl)c4)CC3)cn(C)c(=O)c2cc1OC | inactive
Cc1ccc(S(=O)(=O)Cc2ccc(C(=O)N3CCN(c4cccc(C)c4C)CC3)o2)cc1 | inactive
COc1ccc(NC(=O)C2(C)Cc3c(-c4cccc(NC(C)=O)c4)ccnc3O2)cn1 (configuration not stated) | inactive
CC(=O)Nc1cccc(-c2ccnc3c2CC(C)(C(=O)NCc2ccco2)O3)c1 (configuration not stated) | inactive
CC(=O)Nc1cccc(-c2ccnc3c2CC(C)(C(=O)Nc2cccc(C(C)=O)c2)O3)c1 (configuration not stated) | inactive
CC1(C(=O)NCC2CC2)Cc2c(-c3cccc(C(F)(F)F)c3)ccnc2O1 (configuration not stated) | inactive
COc1ccc(C2=NOC(C(=O)NCc3ccc(F)cc3)C2)cc1OC (configuration not stated) | inactive
COC(=O)CNC(c1ccccc1Cl)c1cc(Br)ccc1NC(=O)CCN1CCOCC1 (configuration not stated) | inactive

Structure (SMILES) | outcome
Cc1cc(-n2c(C)cc(C(=O)CCl)c2C)no1 | inactive
CCN(CC)S(=O)(=O)c1cc(NC(=O)Cn2ncc(Cl)c(Cl)c2=O)ccc1C | inactive
O=C(C[C@@H]1C[C@H]2c3cc(NC(=O)c4cccnc4)ccc3O[C@H]2[C@H](CO)O1)NCc1ccc(Oc2ccccc2)cc1 | inactive
COc1ccc(Nc2nc(N)c(C(=O)c3ccc(F)cc3)s2)cc1 | inactive
Cn1cnc(Sc2ncnc3nc[nH]c23)c1[N+](=O)[O-] | inactive
COc1ccccc1OCC(=O)N/N=C/C=C/c1ccc([N+](=O)[O-])o1 | inactive
COc1ccc(-c2cc3ccccc3oc2=O)cc1NC(=S)NC(=O)c1ccc2c(c1)OCCO2 | inactive
O=C(Nc1cccc(-c2nc3ncccc3o2)c1)c1sc2ccccc2c1Cl | inactive
Oc1ccc(Nc2nc(NCC3CCCO3)c3ccccc3n2)cc1 (configuration not stated) | inactive
Oc1cccc(Nc2c3ccccc3nc3ccccc23)c1 | inactive
COc1ccc(C2Nc3ccc4ccccc4c3-c3c2c(=O)oc2ccccc32)cc1 (configuration not stated) | inactive
COc1cc2c(cc1OC)C(c1cc(Br)ccc1F)N(C(=O)CCl)CC2 (configuration not stated) | inactive
Oc1cc(Nc2ccccc2)cc2cccnc12 | inactive
COc1ccc(S(=O)(=O)Nc2cccc3ccc(O)cc23)cc1 | inactive
CCOC(=O)C(CC)(CC)C(=O)/C=C/c1cccc(Br)c1 | inactive
COc1ccc(N2CCc3c(C)nc4c(OC)cc(OC)cc4c32)cc1 | inactive
COc1ccc(N2CCc3c(C)nc4c(OC)cccc4c32)cc1 | inactive
CCN(CC)CCC(=O)Nc1cccc2c1C(=O)c1ccccc1C2=O | inactive
CCN(CC)CCn1c2ccccc2c2cnc(N)c(C#N)c21 | inactive
O=C(C=Cc1ccc2c(c1)OCO2)C=Cc1ccc2c(c1)OCO2 | inactive
CC(=O)C1=C(C)OC(N)=C(C#N)C1c1cc([N+](=O)[O-])ccc1Cl (configuration not stated) | inactive
CCN1C(=O)c2cccc3c(S(=O)(=O)N4CCC(C)CC4)ccc1c23 | inactive

Structure (SMILES) | outcome
C=CCN(CC=C)C(=O)CN1C(=O)NC(C)(c2ccc3cc(OC)ccc3c2)C1=O (configuration not stated) | inactive
Cc1ccc(CCC(=O)Nc2ncc(Cc3cc(Cl)ccc3Cl)s2)o1 | inactive
COc1ccc(-c2nc(NC(=O)C3CC(=O)N(c4ccc5c(c4)OCCO5)C3)sc2C)cc1 (configuration not stated) | inactive
CCCCCCCCCCCCCCCC[n+]1ccc(/C=N/O)cc1 | inactive
Cc1ccc(CNC(=O)Cc2ccc(Br)cc2)cc1 | inactive
CCOC(=O)C(C)Oc1cccc2c(=O)n(CC(=O)NCc3ccc(F)cc3)ccc12 (configuration not stated) | inactive
CCN(CC)CCNC(=O)c1cc2c(-c3ccc(Cl)cc3)nn(C)c2s1 | inactive
COc1ccc(CCn2c(=N)c(C(=O)NCc3ccco3)cc3c(=O)n4ccccc4nc32)cc1 | inactive
CC1(C(=O)NCc2ccccc2)Cc2c(-c3ccc4c(c3)OCO4)ccnc2O1 (configuration not stated) | inactive
CC(=O)c1cccc(-c2ccnc3c2CC(C(=O)NCc2ccco2)O3)c1 (configuration not stated) | inactive
CC1(C(=O)Nc2ccc(Cl)cc2)Cc2c(-c3cccc(C(N)=O)c3)ccnc2O1 (configuration not stated) | inactive
CC1(C(=O)NCc2ccccc2)Cc2c(-c3ccccc3)ccnc2O1 (configuration not stated) | inactive
COc1ccc(NC(=O)C2(C)Cc3c(-c4cccc(C(N)=O)c4)ccnc3O2)cn1 (configuration not stated) | inactive
COc1ccccc1C(=O)Nc1nnc(CCc2ccccc2)s1 | inactive
CN(C)S(=O)(=O)c1ccc(N2CCCC2)c(C(=O)Nc2nc(-c3ccc(F)cc3)cs2)c1 | inactive
CC(C)(C)n1nnnc1C(c1ccccc1)N1CCc2ccccc2C1 (configuration not stated) | inactive
Nc1ncnc(Sc2ccc(Cl)cc2)c1[N+](=O)[O-] | inactive
Cc1cccn2c(=O)c3cc(C(=O)NCCN4CCOCC4)c(=N)n(CCc4ccccc4)c3nc12 | inactive
CCC1=Nc2cc(C(=O)NCCCOC)ccc2Sc2ccccc21 | inactive
CCNC(=O)c1cc2c(=O)n3cccc(C)c3nc2n(CCc2ccccc2)c1=N | inactive
O=C(NCc1ccco1)c1nn2c(C(F)(F)F)cc(-c3cccs3)nc2c1Br | inactive
NNC(=O)c1oc2nc(-c3ccco3)cc(-c3ccco3)c2c1N | inactive

Structure (SMILES) | outcome
COc1ccc(C(=O)NCc2nnc(SCC(=O)NO)n2Cc2ccccc2)cc1 | inactive
Cn1nc(C(F)(F)F)c(/C=N/OC(=O)c2ccccc2Cl)c1SCc1ccccc1Cl | inactive
COc1ccc(OC)c(-c2nnc3n2N=C(c2ccc(OC)c(OC4CCCC4)c2)CS3)c1 | inactive
S=c1[nH]nc(-c2cc(-c3ccccc3)n[nH]2)n1/N=C/C(Br)=C/c1ccccc1 | inactive
Clc1ccc(C2=Nn3c(nnc3-c3cc(-c4ccccc4)n[nH]3)SC2)cc1 | inactive
CC(Oc1ccc2c(c1)c1ccnc3c4ccccc4c(=O)n2c13)C(=O)NCCN1CCOCC1 (configuration not stated) | inactive
Oc1ccc(NCc2ccccc2OCc2ccccc2)cc1 | inactive
CCn1c2ccccc2c2cc(NC(=O)COC(=O)c3ccc(O)cc3)ccc21 | inactive
c1ccc2c(c1)c1c(c3ccccc32)CN2CCCC2C1 (configuration not stated) | inactive
Cc1nnc2c(NCCC(C)C)nc3ccccc3n12 | inactive
FC(F)(F)c1nnc2c(Sc3ccc(Cl)cc3)nc3ccccc3n12 | inactive
Cc1cc([N+](=O)[O-])ccc1Nc1nc2ccccc2n2cnnc12 | inactive
CCN(CC)CCCNc1cc(C)c(C#N)c2nc3ccccc3n12 | inactive
Cc1ccc(NC(=O)c2cc(S(=O)(=O)N(C)C)ccc2N2CCCC2)cc1F | inactive
COc1ccc(S(=O)(=O)Nc2c(C(=O)O)[nH]c3ccc(OC)cc23)c(OC)c1 | inactive
COc1cc(NC(=O)c2cc(-c3ccccc3)nc3c2cnn3C(C)C)cc(OC)c1OC | inactive
COc1cc(-c2noc(C)c2/C=C/c2ccc(OC(C)=O)cc2)cc(OC)c1OC | inactive
NC(=O)c1cccc(Nc2nc(C(N)CCc3ccccc3)cs2)n1 (configuration not stated) | inactive
CCOC(=O)C1CCN(S(=O)(=O)Cc2ccccc2)CC1 | inactive
O=C1CCCC2=C1C(c1ccco1)Nc1ccc(C(=O)c3ccccc3)cc1N2 (configuration not stated) | inactive
CCCn1c2ccccc2c2cnn(CC(=O)NC3CCCC(C)C3C)c(=O)c21 (configuration not stated) | inactive
CCOc1ccccc1NC(=O)CN(c1ccc(OC)cc1)S(=O)(=O)c1c(C)noc1C | inactive

Structure (SMILES) | outcome
COc1ccc(OC)c(N(CC(=O)Nc2cccnc2)S(=O)(=O)c2ccc(C)cc2)c1 | inactive
COc1ccc(N(CC(=O)Nc2cc(Cl)ccc2OC)S(=O)(=O)c2c(C)noc2C)cc1 | inactive
CN(C)Cc1c(O)ccc2c1O/C(=C\C=C\c1ccccc1)C2=O | inactive
O=C(CCl)N1CCCC1c1ccc2c(c1)OCCO2 (configuration not stated) | inactive
CC(C)C(=O)Nc1ccc(C(=O)N/N=C/c2cc(Br)cc(Br)c2O)cc1 | inactive
COc1ccc(/C=N/NC(=O)c2ccc(COc3ccccc3Cl)o2)c(OC)c1C | inactive
Cc1cc2nnc(SCC(=O)NCc3cccs3)n2c2ccccc12 | inactive
CNC(=O)c1cccc2nc3ccccc3nc12 | inactive
Cc1cc(C)c(C)c(OC(=O)c2sc(Cl)nc2C)c1 | inactive
CCOC(=O)c1ccc(Oc2cc(C)nc(SC)n2)cc1 | inactive
CCOC(=O)c1ccc(N=c2sc(C(=O)OC)cc(=O)n2Cc2ccco2)cc1 | inactive
CCn1cc([N+](=O)[O-])c(C(=O)Nc2nc(-c3ccc(C)c(C)c3)c(C)s2)n1 | inactive
COc1cccc(Oc2ccc(C(F)(F)F)cc2NC(=O)CN2C(=O)NC3(CCCC3)C2=O)c1 | inactive
COC(=O)c1cc(OC)c(OC)cc1NC(=S)NC(=O)c1ccco1 | inactive
CN(C)CCCNc1c2c(nc3ccccc13)CCC2 | inactive
CN(C)CCOc1nc(-c2ccccc2)nc2c1oc1ccccc12 | inactive
Cc1cc(NCCCN(C)C)n2c(nc3ccccc32)c1C#N | inactive
CCN(CC)CCCNc1nc2ccccc2c2nc(-c3ccncc3)nn12 | inactive
c1ccc(CNc2nc(NCCc3ccncc3)c3sccc3n2)cc1 | inactive
